Experimental data taken from PubChem BioAssay AID686949 (The Scripps Research Institute Molecular Screening Center, 2013).
About 2,200 (69%) of roughly 3,200 compounds were called active.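 The calls were made as follows: active = activation, as change over the incubation, above the mean of all tested compounds plus 3 SD (cut at about 13% in these data); inactive = the rest.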 So high a share suggests a set chosen from earlier hits. Not all results are given here.

Target: Kallikrein-7 (Homo sapiens) (UniProt P49862)
Sequence (P49862 whole entry, looked up): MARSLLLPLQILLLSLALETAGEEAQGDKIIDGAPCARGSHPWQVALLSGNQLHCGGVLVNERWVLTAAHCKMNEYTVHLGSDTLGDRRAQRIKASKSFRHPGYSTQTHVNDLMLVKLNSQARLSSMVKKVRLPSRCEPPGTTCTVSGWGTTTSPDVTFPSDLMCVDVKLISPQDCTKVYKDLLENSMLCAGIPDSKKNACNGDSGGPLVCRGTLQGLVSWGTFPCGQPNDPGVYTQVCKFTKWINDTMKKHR
Assay: proKLK7 zymogen activators, confirmation, biochemical, fluorescence intensity, triplicate (AID 686949)
Settings: purified proKLK7, EDANS-DABCYL substrate fluorescence; at 7 µM; active compounds read high; scaled: vehicle 0, mature enzyme 100

activation, inactive:
C=CCn1c(N)c(S(=O)(=O)c2cccs2)c2nc3ccccc3nc21 8.74%
CCOC(OCC)c1ccc(/C=C\c2nccc(N)n2)cc1 -9.52%
CCC(c1nnnn1Cc1ccco1)N(CCc1ccccc1)Cc1cc2ccc(OC)cc2[nH]c1=O (stereo not drawn) -0.98%
COc1ccc(C2=CC(c3cccc(OC)c3)n3nnnc3N2)cc1 (stereo not drawn) -12.2%
NC(N)=Nc1nc(-c2ccccc2)c2cc(Cl)ccc2n1 -1.67%
Cc1cc2c(nc1C)CCCN2C 0.32%
Cc1nc2ccccc2cc1O -5.12%
COc1ccc2nc(Nc3nc4cc5c(cc4s3)OCCO5)sc2c1 -12.6%
COc1cccc(NC(=O)CN(C)C(=O)/C=C/c2cc(OC)ccc2OC)c1 -101%
CCOC(=O)C1=C(O)/C(=C/c2ccc(OCC(=O)Nc3ccc(C)cc3)cc2)N=C1C 2.24%
Cc1oc2nc(SCC(=O)Nc3ccc(S(N)(=O)=O)cc3)nc(NC(=O)c3ccccc3)c2c1C 5.56%
COC(=O)c1ccc(C2C3=C(Nc4nnnn42)c2ccccc2OC3)cc1 (stereo not drawn) 5.83%
COc1ccc2nc(-c3ccccn3)ccc2c1 3.28%
CCN1CCN(C(=O)c2cc3cc4ccc(OC)cc4nc3s2)CC1 -15.9%
CCCN(CC(=O)NC(=O)NC1CCCCC1)CC(=O)Nc1cc(Cl)ccc1Cl 1.91%
Nc1ccccc1-c1nc2ccncc2[nH]1 2.63%
Cn1cccc1/C=N/NC(=O)CNc1cccc2ccccc12 2.27%
CN1c2ccccc2-c2nc3ccccc3n2C1c1ccco1 (stereo not drawn) 7.38%
CN(C)CCN1CCN(c2cc(-c3cccc(Cl)c3)nc3ccnn23)CC1 0.23%
Clc1ccc(-c2cccc3nccn23)cc1 8.31%
CCCCN(C)CCCNC(=O)c1cc(-c2cccs2)nc2ccccc12 -47.1%
CCNC(=S)Nc1ccc2c(c1)c(=O)n(C)n2Cc1ccc(Cl)cc1 -4.46%
N#CC1=C(N)Oc2c(sc3ccccc23)C1c1ccco1 (stereo not drawn) -25.1%
O=C(/C=C/c1ccc2c(c1)OCCO2)c1ccc(O)cc1 3.2%
COCC(=O)Nc1nnc(COc2ccccc2)s1 -0.07%
CCCCCn1c(=O)c(C(=O)OCC)c(Cl)c2ccccc21 -0.17%
Cc1cc(N2CCOCC2)nc2ccc(NC(=S)N3CCN(Cc4ccccc4)CC3)cc12 9.27%
COc1ccc2c(c1)CCc1cn3ncc(C#N)c3nc1-2 -106%

activation, active:
O=c1c(-c2ccccc2)coc2c(CN3CCOCC3)c(O)ccc12 18.1%
O=c1oc2cc(O)ccc2cc1-c1ccc(F)cc1 76%
CC(OC(=O)c1ccccc1NCCO)C(=O)Nc1ccnn1C(C)C (stereo not drawn) 26.1%
CC(=O)Oc1ccc2c(C)c(CC(C)O)c(=O)oc2c1 (stereo not drawn) 72.5%
O=C(O)c1ccc2c3c(cccc13)C(=O)N(OS(=O)(=O)c1ccccc1)C2=O 181%
FC(F)(F)Oc1ccc(-c2cn3cccnc3n2)cc1 36.4%
Cc1c(C)c2c(OCC(=O)N[C@@H](C(=O)O)c3ccccc3)cc3c(c2oc1=O)CCC(C)(C)O3 36.6%
O=C(O)c1cccnc1Sc1ncnc2sc3c(c12)CCC3 17.9%
N#Cc1nc(-c2cccc3ccccc23)oc1N 70.2%
CC(C)Cc1nc(Nc2ccc(S(=O)(=O)N3CCCC3)cc2)c2nnn(Cc3ccccc3)c2n1 43.6%
CC1(C)CN(c2ccc(-c3ccnc4ncnn34)cc2)C1=O 68.6%
O=c1oc2c(CN3CCCCC3)c(O)ccc2c2c1CCCCC2 74.6%
COc1ccc2oc(=O)c(C(=O)N3CCCC3)cc2c1 23.8%
CN(C(=O)c1cc2c(=O)n3ccccc3nc2s1)C1CCCCC1 33%
COCc1cc(=O)oc2cc(NS(=O)(=O)c3ccc(C)cc3)ccc12 72.3%
COc1ccc(-c2cc(C(=O)n3cnc4ccccc43)c3ccccc3n2)cc1 56.7%
COC(=O)c1c(C)c(C)nc(N)c1C#N 71.3%
COc1cc(/C=N\NC(=O)c2nonc2N)c(OC)cc1Br 75.4%
CCN1CCN(C(=O)Cn2nc(C)n3c(cc4c(OC)cccc43)c2=O)CC1 21%
COc1ccc(CCNC(=O)Nc2ccc3c(c2)c(=O)n(C)n3C)cc1OC 24.5%
Nc1ccc2nn(-c3ccc(Cl)cc3)nc2c1 65.8%
Oc1ccc2ccc3cccc[n+]3c2c1 34.6%
CN(C)Cc1c(O)ccc2c(=O)c(-c3ccccc3Cl)coc12 70.2%
COc1cccc2sc3cc(NCC[C@@H]4CCCN4C)ccc3c(=O)c12 46.9%
CCOCCCNC(=O)c1cc2c(=O)n3ccccc3nc2s1 74.1%
CCC1=C(C(=O)OC)C(c2cc(OC)ccc2OC)C(C#N)=C(N)O1 (stereo not drawn) 32.8%
CNc1cncc(-c2ccc(NS(C)(=O)=O)cc2)n1 39.7%
COc1c(N2CCN(C(=S)Nc3ccccc3F)C(C)C2)c(F)cc2c(=O)c(C(=O)O)cn(C3CC3)c12 (stereo not drawn) 18.5%
CC(=O)Nc1cc2ccc(OC(C)=O)cc2oc1=O 125%
Cc1cc(=O)oc2c3c(cc(OCC(=O)N[C@H](C(=O)O)c4ccccc4)c12)OC(C)(C)CC3 34%
Cc1c(C)c2c(OCC(=O)NCCCO)cc3c(c2oc1=O)CCC(C)(C)O3 44.6%
COc1cccc(OCc2cc(/C=N/NC(=O)c3nc(Cl)c(Cl)c(N)c3Cl)ccc2OC)c1 62.4%
COC(=O)Cc1cc(=O)oc2c(C)c(O)ccc12 68%
COCc1cc(=O)[nH]c2cc(NC(=O)C(F)(F)F)c(C)cc12 239%
COC(=O)C1=NN(c2ccccc2)C2C(=O)N(c3ccccc3OC)C(=O)C12 (stereo not drawn) 21.2%
CCOc1ccc(N2C(=O)CC(N(O)c3ccccc3)C2=O)cc1 (stereo not drawn) 166%
CNC(=O)COC(=O)c1cc(-c2ccc(OC)cc2)nc2ccccc12 88.7%
CN(C(=O)c1ccccn1)c1nnc(-c2ccccn2)s1 74%
CCOc1ccc(-n2c(SCC(=O)Nc3cc(C)c(NC(=O)c4ccccc4)cc3OC)nnc2-c2cccs2)cc1 15.9%
COC(=O)c1cnn2c(C(F)(F)F)cc(-c3ccco3)nc12 38.9%
CCCn1c(=NC(C)=O)c(C(=O)OCC)cc2c(=O)n3ccccc3nc21 33.5%
CCN(CC)CCCC(C)n1c2nc(=O)[nH]c(=O)c-2nc2cc(Cl)ccc21 (stereo not drawn) 75.6%
CNc1cncc(-c2cccc(C(=O)N3CCOCC3)c2)n1 38.8%
Cc1cc(C)c2c(n1)nn1c(-n3ccnc3)cc(C)nc21 50.2%
COc1cc2c(cc1OC)C(C(C)C)=NC(C)(C)C2 63.8%
CCN1CCCC1CNC(=O)c1cc2cc(OC)c(OC)cc2[nH]1 (stereo not drawn) 24.7%
Cc1ccc(-c2nn(-c3ccccc3)cc2/C=C/C(=O)Nc2cccc(S(N)(=O)=O)c2)cc1 263%
CC(C)=NN1C(=O)c2ccccc2NC1(C)C 25%
COC(=O)c1cc(N2CCNCC2)nc2ccccc12 17.1%
CC1(C)CC(=O)c2cc(OCC(=O)NCC3CCCO3)ccc2O1 (stereo not drawn) 48.1%
COc1nc(N=C(N)N)nc2c(C)cccc12 23.8%
Cc1nn(-c2ccccc2)c(C)c1NC(=O)COC(=O)c1cc(Cl)ccc1O 24.2%
CC(=O)Nc1nc2ncccn2c1-c1ccc(C(F)(F)F)cc1 30.9%
O=C(Oc1c(-c2ccco2)oc2ccccc2c1=O)c1cccnc1 22.3%
CCOC(=O)NN1C(=O)c2ccccc2NC1c1cccc(O)c1 (stereo not drawn) 19.6%
CC(=O)N1CCN(C(=O)c2cc(-c3ccc(C)o3)nc3ccccc23)CC1 62.7%
COCCCn1c(-c2cccs2)nc2nc3ccccc3nc21 24.1%
CN(CCc1ccccn1)S(=O)(=O)c1ccc2c3c(cccc13)C(=O)N2 68.2%
CCCc1cc(=O)oc2c(C)c(O)c(CN3CCCCC3)cc12 62.8%
O=C(NCCN1CCOCC1)c1cc(-c2cccs2)nc2ccccc12 24.8%
Cc1ccc(C2Nc3ccccc3C(=O)N2CCN2CCNC2=O)cc1 (stereo not drawn) 16.7%
O=C(O)c1ccc2c(c1)C(=O)N(c1ccc(/C=C/C(=O)c3ccccc3)cc1)C2=O 703%
Cc1cc(S(=O)(=O)c2cc3ccc(O)c(C)c3oc2=O)ccc1F 59.1%
CN(C)C(=O)c1coc2nc3ccccc3nc12 104%
Cc1cc2cc3n(c2nn1)N=C(Cl)CC3 33.3%
Cc1cc(C)c2nc3nc(C)cc(C)c3c(N)c2c1 69%
COC(=O)Cc1nc2c(N)nc(N)nc2[nH]c1=O 18.7%
CC1CCCN(C(=O)c2cc(-c3ccco3)nc3ccccc23)C1 (stereo not drawn) 36.6%
Cc1nc2ccc(N)nc2nc1C 49.6%
O=C(Nc1nncs1)c1ccccc1NS(=O)(=O)c1cccs1 26.4%
